Test results from PubChem BioAssay (NCATS).
Inconclusive results are not listed. Values without a mark were called inactive. Active and inactive are the calls of the source. Calls follow the shape of the dose curve; as a rule, active = well fitted inhibition curve with a large enough effect; inconclusive = small, poorly fitted or top-dose-only effect; inactive = no such curve, though single readings can be large or run the other way.

Molecular target: Cytochrome P450 3A7 (Homo sapiens) (UniProt P24462)
Sequence (P24462 whole entry, looked up): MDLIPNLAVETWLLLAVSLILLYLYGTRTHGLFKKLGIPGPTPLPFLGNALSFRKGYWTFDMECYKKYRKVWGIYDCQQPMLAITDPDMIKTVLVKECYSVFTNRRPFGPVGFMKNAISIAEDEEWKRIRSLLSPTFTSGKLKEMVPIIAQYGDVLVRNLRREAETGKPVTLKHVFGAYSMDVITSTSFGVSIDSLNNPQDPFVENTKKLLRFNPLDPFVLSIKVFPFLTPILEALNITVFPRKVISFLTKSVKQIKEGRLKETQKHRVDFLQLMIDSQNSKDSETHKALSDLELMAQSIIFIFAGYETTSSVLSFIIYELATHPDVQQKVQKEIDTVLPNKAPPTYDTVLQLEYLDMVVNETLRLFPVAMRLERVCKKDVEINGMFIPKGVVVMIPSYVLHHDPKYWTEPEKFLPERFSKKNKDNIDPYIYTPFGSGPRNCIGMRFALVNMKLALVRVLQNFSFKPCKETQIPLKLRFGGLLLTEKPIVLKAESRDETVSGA
Experiment: Cytochrome P450 family 3 subfamily A member 7 (CYP3A7) small molecule antagonists: luciferase biochemical qHTS assay (AID 1963596); also: nearly all actives have a fitted effect of over 40% in size
Conditions: P450-Glo CYP3A7 enzyme luminescence, 1 h; series mostly up to 57.4 µM; activity change, negative = inhibition: at the top concentration
Description: National Center for Advancing Translational Sciences [NCATS] Assay Overview: Cytochrome P450 (CYP) enzymes are membrane-bound hemeproteins that play a key role in metabolism of drugs and xenobiotics. The CYP3A subfamily is the most abundant, representing 30% of the total adult hepatic CYP content, whereas CYP3A7 is found predominantly in human fetal liver and accounts up to 50% of the total fetal hepatic CYP content. Testing the effect of chemicals on CYP isozymes is useful to minimize the adverse drug reactions and toxicities in the drug development process. Chemicals were tested for their effect on CYP enzyme activities by using P450-Glo (TM) screening systems (Promega Corporation, Madison, WI). These systems provide a luminescent method containing proluciferin substrates and are converted to luciferin products by CYP isozymes. The luciferin products formed are detected with a luciferin detection reagent, and the amount of light produced is proportional to CYP activity. P450-Glo (TM) CYP3A7 screening system (Catalog. No. V8812) was used to detect the compounds that interfere with CYP3A7 activity. The positive control compound used for CYP3A7 assay is ketoconazole (Sigma-Aldrich, St. Louis, MO).
Assay Protocol Summary: Two ul of enzyme-substrate mix was dispensed into medium binding white/solid 1536-well plates (Greiner Bio-One North America Inc., Monroe, NC) using a Flying Reagent Dispenser (FRD, Aurora Discovery, San Diego, CA). Compounds dissolved in DMSO, and positive control (ketoconazole) were transferred to the assay plates at 23 nl using a Pintool station (Wako, San Diego, CA). The assay plates were incubated at room temperature for 10 min. Then 2 ul of NADPH regeneration solution was added to each well of the assay plates using an FRD and incubated at room temperature for 1 h. The reaction was stopped by adding 4 ul of detection reagent using an FRD and after 20 min incubation at room temperature the luminescence signal was measured using a ViewLux plate reader (Perkin Elmer, Shelton, CT). Data were expressed as relative luminescence units.
% is scaled to controls: 0 for no effect and ±100 for the full control effect; potency is read from the fitted curve at half-maximal effect.

Structure (SMILES) | activity change, negative = inhibition | Potency | outcome
CCC(=O)c1ccc(O)cc1 | -9.89% |  | 
NS(=O)(=O)c1ccc(N2CCCCS2(=O)=O)cc1 | -22.3% |  | 
CCOc1cc(C(C)(C)C)ccc1C1=NC(C)(c2ccc(Cl)cc2)C(C)(c2ccc(Cl)cc2)N1C(=O)N1CCN(CCCS(C)(=O)=O)CC1 (stereo not given) |  | 2820 nM (active) | 
CCCN[C@H]1CCc2nc(N)sc2C1 | 31.4% |  | 
CO/N=C(/C(=O)N[C@@H]1C(=O)N2C(C(=O)[O-])=C(C[n+]3ccn4ncccc43)CS[C@H]12)c1nsc(N)n1 | 6.67% |  | 
COC(=O)c1ccc2c(C(=Nc3ccc(N(C)C(=O)CN4CCN(C)CC4)cc3)c3ccccc3)c(O)[nH]c2c1 | -22.5% |  | 
COC(=O)CCc1ccc(OCC(O)CNC(C)C)cc1 (stereo not given) | -9.48% |  | 
C[C@@H]1CN(Cc2ccccc2)C[C@H]1c1nc2c(cnn2C2CCOCC2)c(=O)[nH]1 | 1.87% |  | 
C[N+]12CCC(CC1)C(OC(=O)C(O)(c1ccccc1)c1ccccc1)C2 (stereo not given) | -13.2% |  | 
CCCCCC/C=C\CCCCCCCc1cccc(O)c1C(=O)O | -3.32% |  | 
CC(C(=O)O)c1cccc(Oc2ccccc2)c1 (stereo not given) | -10.6% |  | 
NC1=N[C@H]2[C@H](CS[C@H]2CCCCC(=O)O)N1 | 0% [at 23.9 µM] |  | 
O=C(O)c1ccccn1 | 21.3% |  | 
CCOC(=O)c1ccc(O)cc1 | -4.79% |  | 
O=C(O)CCc1nc2ccccc2[nH]1 | 1.78% |  | 
CC(C)(C)NCC(O)COc1cccc2c1CCCC2=O (stereo not given) | -10.3% |  | 
Cn1cnc([N+](=O)[O-])c1Sc1ncnc2nc[nH]c12 | -18.2% |  | 
CCOc1nc2cccc(C(=O)O)c2n1Cc1ccc(-c2ccccc2-c2nn[nH]n2)cc1 | 119% |  | 
C[C@@H](O)[C@H]1C(=O)N2C(C(=O)O)=C([C@H]3CCCO3)S[C@H]12 | -4.83% |  | 
Cc1nn(Cc2ccccc2Cl)c(C)c1CN(C)CC(O)COc1ccc(Cl)cc1 (stereo not given) | 0% |  | 

Structure (SMILES) | activity change, negative = inhibition | Potency | outcome
CN(CCCOc1ccc(Cc2ccccc2)cc1)CCC(=O)O | -9.69% |  | 
C=CCc1ccccc1OCC(O)CNC(C)C (stereo not given) | -27.1% |  | 
CCCCN=C(N)NC(=N)N |  |  | inactive
Cc1cc(NS(=O)(=O)c2ccc(N)cc2)no1 | -4.12% |  | 
Nc1c(CC(=O)O)cccc1C(=O)c1ccccc1 | -14.8% |  | 
CNC(=O)CN(CCN(CCN(CC(=O)[O-])CC(=O)NC)CC(=O)[O-])CC(=O)[O-].O.[Gd+3] | 22.5% |  | 
CC(=O)OC[C@H]1O[C@@H](n2ncc(=O)[nH]c2=O)[C@H](OC(C)=O)[C@@H]1OC(C)=O | 0.623% |  | 
C#CC(C)(CC)OC(=O)c1ccccc1C(=O)O (stereo not given) | -3.99% |  | 
O=C(O)C1CCC1 | -8.91% |  | 
CCn1nnnc1NCc1ccc(C(C)C)cc1 | 0% |  | 
COc1ccccc1N1CCN(CC(O)COc2cc(OC)c(OC)c(OC)c2)CC1 (stereo not given) | -13.2% |  | 
C[C@H](O)C(=O)Nc1c(I)c(C(=O)NC(CO)CO)c(I)c(C(=O)NC(CO)CO)c1I | 1.54% |  | 
Cn1c(=O)c2c(ncn2CC(O)CO)n(C)c1=O (stereo not given) | -0.234% |  | 
CC(=O)N(CC(O)CO)c1c(I)c(C(=O)NCC(O)CO)c(I)c(C(=O)NCC(O)CO)c1I (stereo not given) | 8.42% |  | 
Cc1cc2c(cc1CC(=O)c1sccc1S(=O)(=O)Nc1onc(C)c1Cl)OCO2 | 0% |  | 
C[C@H]1NCc2cc(-c3ccc4c(=O)c(C(=O)O)cn(C5CC5)c4c3OC(F)F)ccc21 | -10.6% [at 23.9 µM] |  | 
CCOC(=O)c1ccc(NC(=O)c2cc(=O)c3ccc(C)c(C)c3o2)cc1 | -22.1% |  | 
C=Cc1ccccc1 | -2.24% |  | 
CCN1CCN(C(=O)N[C@@H](C(=O)N[C@@H]2C(=O)N3C(C(=O)O)=C(CSc4nnnn4C)CS[C@H]23)c2ccc(O)cc2)C(=O)C1=O | -29.1% |  | 
O=[N+]([O-])c1cncn1CCN1CCOCC1 | -11.6% |  | 
